Assay outcomes from PubChem.
Compounds with a hit are over-represented: about 1.7% of the library has one in this group of screens.
GLP-1R inv ag: qHTS of GLP-1 Receptor Inverse Agonists (Inhibition Mode). Glucagon-like peptide 1 receptor (Homo sapiens), P43220. HEK293 GLP-1R CRE-luciferase, luminescence, 24 h; GLP-1R form is constitutively active. Potency, µM (titrated, usually from 38.3 µM), for inactives: at the top dose activity change, negative = inhibition, most hits filed as inhibitors. 410,000 tested, 1.6% active. AID 624417, 2012; note: % is set by controls: 0 for no effect and ±100 for the full control effect; nearly all actives have a fitted effect of over 55% in size
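Inverse agonism was detected as reduced cAMP-driven luciferase luminescence after 24 h compound treatment. The cells were HEK293 clones expressing constitutively active human GLP-1R with the reporter. Reporter-only and GPR119 cell lines served as counterscreen controls.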
HEK293 tox: qHTS of GLP-1 Receptor Inverse Agonists: Cytotox Screen; HEK293 cAMP-luciferase reporter cells, luminescence, 24 h; AID 624418, 2012; 410,000 tested, 0.13% active; Potency, µM (top dose mostly 38.3 µM), inactives show at the top dose activity change, negative = inhibition, most hits filed as inhibitors;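 note: loss of luciferase light is scored as toxicity; % is set by controls: 0 for no effect and ±100 for the full control effect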
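To flag toxic compounds, the library was rerun on cells for 24 hr at 37 deg C and 5% CO2. Viability-linked luminescence was captured 12 min after adding luciferase detection reagent.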
PTHR1 agonist: qHTS for PTHR1 Agonists: Primary Screen | HEK293 GP2 PTHR1 cells, GloSensor cAMP luminescence, 1 h | Potency, µM (top dose mostly 115 µM), for the others: top-dose activation, hits mostly activators | 410,000 tested, 0.075% active | AID 743266, 2014; note: nearly all actives have a fitted effect of over 55% in size
Target sequence (Q03431 whole entry, looked up): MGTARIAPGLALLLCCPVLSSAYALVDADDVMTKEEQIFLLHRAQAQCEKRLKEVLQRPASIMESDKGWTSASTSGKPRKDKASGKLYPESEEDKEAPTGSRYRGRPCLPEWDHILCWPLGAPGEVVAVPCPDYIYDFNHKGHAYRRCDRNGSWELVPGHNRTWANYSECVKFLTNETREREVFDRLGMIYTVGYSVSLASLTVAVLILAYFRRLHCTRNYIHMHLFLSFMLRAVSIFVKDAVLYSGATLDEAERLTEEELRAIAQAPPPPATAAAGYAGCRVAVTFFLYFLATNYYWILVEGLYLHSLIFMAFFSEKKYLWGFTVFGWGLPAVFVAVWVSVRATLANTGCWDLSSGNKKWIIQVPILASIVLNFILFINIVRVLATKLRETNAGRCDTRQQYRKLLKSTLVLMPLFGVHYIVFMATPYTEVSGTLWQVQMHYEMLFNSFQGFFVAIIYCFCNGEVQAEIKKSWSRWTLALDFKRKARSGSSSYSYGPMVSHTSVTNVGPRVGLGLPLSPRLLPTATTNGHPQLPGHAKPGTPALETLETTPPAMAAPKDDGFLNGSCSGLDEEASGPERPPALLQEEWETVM
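HEK-293-derived GP2 cells expressing PTHR1 and a GloSensor cAMP reporter, 3,000/well, plated overnight, given luciferin plus IBMX (each 0.5 mM as added) for 1 h at 37 °C, then compound for 1 h at 37 °C. Luminescence was read after 15 min at room temperature.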
GLP1R ag: qHTS of GLP-1 Receptor Agonists. Glucagon-like peptide 1 receptor (Homo sapiens), P43220. HEK293 GLP-1R CRE-luciferase, luminescence, 4-6 h; cells express a hypersensitive GLP-1R form. Potency, µM (highest dose often 45.6 µM), without a hit: at the highest dose activation, usual class: activators. 380,000 tested, 0.007% active. AID 624172, 2012; note: % of control where 0% means no effect
* hit, by the source's call; i = inactive; ? = inconclusive; nt = not tested or not shown; [ ] = another dose, or the depositor's remark. Calls come from the whole dose curve; as a rule, active = well fitted curve in the direction sought with a large enough effect; inconclusive = small, poorly fitted or top-dose-only effect, or another doubt; inactive = no such curve, though single readings can be large; an effect the other way counts as inactive or inconclusive. Potency is the fitted concentration of half-maximal effect.

SMILES	GLP-1R inv ag	HEK293 tox	PTHR1 agonist	GLP1R ag
O=c1c2ccccc2nc(-c2cccs2)n1-c1ccccc1	2µM*	-0.3%	i	12.0%
CCN(CC)C(=O)c1ccc(NC(=O)COc2ccc(-c3nn(C)c(=O)c4ccccc34)cc2)cc1	140.5%	6.9%	-32.3%	12.7%
COc1ccc2sc(-c3ccc(SC)cc3)c(-c3ccc(O)cc3)c2c1	5.62µM*	?	-40.2%	-4.8%
NC1=C(Br)C(=O)c2ncccc2C1=O	3.16µM*	3.98µM*	-21.6%	-12.3%
CN(C)C(=O)Oc1c(Cl)cc(Cl)c2ccccc12	11.2µM*	6.8%	-8.7%	-1.8%
COc1cc(C2NCc3ccccc3-n3cccc32)ccc1O (configuration not stated)	10µM*	-27.0%	-18.6%[57.5 µM]	-3.4%
Cc1nc2ccccc2c(=O)n1-c1cccc(O)c1	24.3%	17.4%	-20.3%[57.5 µM]	14.7%
COc1cccc(C(=O)C2CCCN(Cc3cccc(C)n3)C2)c1 (configuration not stated)	?	?	-21.7%	4.0%
Cc1ccc(N2CC(C(=O)Nc3cc(S(=O)(=O)N4CCCCC4)ccc3C)CC2=O)cc1 (configuration not stated)	?	1.8%	-72.5%	4.9%
CC(C)(C)OC(=O)NCCCCCNC(=O)c1nc[nH]c1C(=O)NCc1ccc(CNC(=O)OC(C)(C)C)cc1	10µM*	?	-65.1%	-8.2%
CCOc1ccc(-c2cc(C)[n+](CCc3ccc(OC)c(OC)c3)c(-c3ccc(OCC)cc3)c2)cc1	6.31µM*	?	-52.7%	6.1%
COc1cccc(CNC(=O)c2cc3c(-c4ccccc4F)nn(C)c3s2)c1	?	-2.7%	i	nt
CCCN(CCC)c1nc(NC2CCN(C(=O)OCC)CC2)nc(OC)n1	2.82µM*	?	-27.6%	7.9%
O=C1NC(=O)C(=Cc2ccccc2OCCOc2ccc([N+](=O)[O-])cc2)C(=O)N1	10µM*	?	-36.4%	6.4%
Cc1ccc(-c2nc3ccccc3c(=O)n2-c2cccc(O)c2)cc1	1.78µM*	-2.5%	i	13.8%
C/C(=N\NP(=S)(c1ccccc1)c1ccccc1)c1ccc(O)cc1O	11.2µM*	12.7%	-4.4%	16.1%
O=C(NCc1ccc(Cl)cc1)C1CCN(C(=O)c2cnn(-c3ccccc3)c2-n2cccc2)CC1	?	-6.2%	-7.7%	nt
CCc1ccc(NC(=O)c2ccc3oc(=O)n(Cc4ccccc4)c3c2)cc1	?	-13.4%	-50.8%	nt
O=C(Nc1ccc2nc3n(c(=O)c2c1)CCCCC3)c1cccc(C(F)(F)F)c1	3.9%	0.1%	-93.7%	nt
COc1ccc2nc(N3CCN(C(=O)CS(=O)(=O)c4ccc(C)cc4)CC3)sc2c1	-16.5%	-1.5%	-89.4%	nt
CCOP(=O)(OCC)c1nc(-c2ccc(Cl)cc2)oc1NCc1ccccc1	?	-13.7%	-6.7%	-5.9%
CN(C)C(=O)Oc1ccc(Cl)c2cccnc12	-1.0%	-4.2%	i	0.5%
CCCN(CCC)CCc1c[nH]c2ccccc12	nt	nt	nt	3.1%[96 µM]
COc1nc(NC2CCCCC2)nc(NC(C)(C)C)n1	?	4.2%	-25.6%	?
CCCOP(=O)(OCCC)c1nc(-c2ccccc2)oc1NCc1ccccc1	10µM*	9.6%	i	7.9%
SMILES	GLP-1R inv ag	HEK293 tox	PTHR1 agonist	GLP1R ag
CCN(CC)C(=O)c1ccc(NC(=O)c2cn(-c3ccccc3)nc2-c2ccc(OC)cc2)cc1	4.47µM*	2.8%	i	9.5%
O=c1[nH]c2ccccc2n1C1CCN(Cc2ccc(-c3nc4ccc(F)cc4nc3-c3ccccc3)cc2)CC1	4.47µM*	?	-17.8%	-3.1%
O=c1c2ccccc2nc(-c2ccccc2Cl)n1-c1cccc(O)c1	0.891µM*	-4.7%	i	-0.8%
COc1ccc(CCNCc2ccc(SC)cc2)cc1	-18.5%	4.0%	i	-3.2%
CCC(N)CCc1c[nH]c2ccccc12 (configuration not stated)	nt	nt	nt	-0.5%[110 µM]
COc1ccc(NC(=O)C(c2ccccc2)n2c(=O)c(-c3cc4ccccc4[nH]3)nc3ccccc32)cc1 (configuration not stated)	?	i	i	nt
O=c1[nH]c(=S)n(CCC2=CCCCC2)c(O)c1/C=N/Nc1ccccc1	4.47µM*	-23.4%	i	-3.2%
O=C(NCc1ccc2c(c1)CCN2C(=O)c1ccccc1)Nc1cccc(C(F)(F)F)c1	3.98µM*	-22.8%	-75.6%	nt
COc1ccc(CCNC(=O)c2cnc3sc(N4CCCCCC4)nn3c2=O)cc1	-5.9%	4.8%	-84.1%	nt
CC(=O)Oc1ccc(-c2ccc(C(=O)Nc3cccc(S(=O)(=O)N4CCOCC4)c3)cc2)cc1	1.41µM*	?	-51.1%	0.0%
Cc1ccc(N(CCC#N)C(=O)CCl)cc1C	2.82µM*	?	-4.0%	-1.1%
COc1ccc(C2NCc3ccccc3-n3cccc32)cc1 (configuration not stated)	?	8.1%	-22.6%	-3.0%
O=C(NN=Cc1ccc(N(CCCl)CCCl)cc1)C(=O)c1c[nH]c2ccccc12	5.62µM*	-2.5%	i	6.3%
CC/C(=C(\c1ccc(O)cc1)c1ccc(OCCN(C)C)cc1)c1ccccc1	?	-6.1%	-16.7%	16.6%
CCN(CC)CCNC(=O)c1cc2c(-c3ccc(Cl)cc3)nn(C)c2s1	5.62µM*	?	-6.0%	-7.4%
CC(C)(C)C(=O)OC1=CN(Cc2ccccc2)S(=O)(=O)c2ccccc21	3.3%	7.0%	-42.6%	nt
COc1ccc(CN(CCc2c[nH]c3ccccc23)Cc2ccc(OC)cc2)cc1	10µM*	?	-90.6%	-5.2%
CCOc1cc2c(cc1OCC)-n1cccc1C(c1ccc(OC)c(O)c1)NC2 (configuration not stated)	?	-11.7%	-6.0%	17.1%
CCc1cc(OC)c(CC(C)N)cc1OC (configuration not stated)	nt	nt	nt	7.0%[96 µM]
Cc1ccc(NC(=O)COc2ccc(-c3nn(C)c(=O)c4ccccc34)cc2)c(C)c1	11.4%	-11.6%	-28.7%	nt
CCOc1cc(C2NCc3ccccc3-n3cccc32)ccc1OC (configuration not stated)	10µM*	0.4%	i	-4.2%
COc1cc(C(=O)NCCSc2c(-c3ccccc3)[nH]c3ccccc23)cc(OC)c1OC	?	1.6%	i	nt
CCN(CC)CCOc1ccc(/C(=C(/Cl)c2ccccc2)c2ccccc2)cc1	11.2µM*	?	0.5%	10.3%
COc1c(C)cc(C(=O)C2CCCN(Cc3cccc(C)n3)C2)cc1C (configuration not stated)	8.91µM*	-18.7%	-1.7%	-5.3%
O=P(Nc1cccc(F)c1)(Oc1ccccc1F)Oc1ccccc1F	11.2µM*	-18.5%	i	10.7%
